Experiment [1] relates to Plasmodium falciparum Sir2 (PF13_0152, Sir2A). Description: Plasmodium falciparum Sir2A binding compounds – biochemical, small-molecule microarray, 635 nm fluorescence, primary screen (AID 1098).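 Note: score merges spot fluorescence intensity with its signal-to-noise ratio.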 The note with it: fluorescence 635 nm, higher = more signal.
A short description of experiment [2]: probe aDKK1 binding to arrayed compounds – biochemical, biotinylated probe, 635/667 nm fluorescence, primary screen (AID 1099).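 Note: score merges 667nm spot fluorescence with signal to noise across triplicate slides.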 The note with it: small-molecule microarray, higher = more signal.
Experiment [3] is described as follows: probe aCHRDL2 binding to arrayed compounds – biochemical, biotinylated probe, 635/667 nm fluorescence, primary screen (AID 1100). The note with it: small-molecule microarray, higher = more signal.
Experiment [4] is described as follows: change in splice reporter luminescence, either direction, cell-based, HEK293, spliceosome inhibition project, primary screen (AID 1101).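 Note: HEK293 cells carrying a splicing-competent luciferase reporter gene; test concentration not given here.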 The note with it: HEK293 splicing luciferase reporter, 24 h, higher = more signal, called active from +8 up or from −8 down. For orientation: In a reporter assay the amount or activity of a reporter protein is the signal.
In experiment [5] the target is Fibroblast growth factor 10 (Homo sapiens) (UniProt O15520). Description: compounds binding fibroblast growth factor 10 – biochemical, small-molecule microarray, 635 nm fluorescence, primary screen (AID 1102). The note with it: FGF10 binding, fluorescence 635 nm, higher = more signal.
Sequence of Fibroblast growth factor 10 (Homo sapiens) (O15520 whole entry, looked up): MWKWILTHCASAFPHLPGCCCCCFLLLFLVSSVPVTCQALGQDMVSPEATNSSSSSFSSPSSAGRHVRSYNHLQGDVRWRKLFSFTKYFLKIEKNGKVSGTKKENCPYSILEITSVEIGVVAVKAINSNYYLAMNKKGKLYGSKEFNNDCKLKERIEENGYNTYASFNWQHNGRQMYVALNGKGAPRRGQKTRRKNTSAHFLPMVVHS
Experiment [6] relates to glycogen synthase kinase-3 (GSK3A per assay name; protocol says GSK3B). Put plainly: compounds binding glycogen synthase kinase-3 – biochemical, small-molecule microarray, 635 nm fluorescence, GSK3A, primary screen (AID 1103). Note: the record names both GSK3A and GSK3B. The note with it: fluorescence 635 nm, higher = more signal.
Experiment [7] concerns the target Epidermal growth factor receptor (Homo sapiens) (UniProt P00533). Description: compounds binding epidermal growth factor receptor – biochemical, small-molecule microarray, 635 nm fluorescence, primary screen (AID 1104).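 Note: score merges 667 nm emission intensity with spot signal to noise over triplicate slides.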 The note with it: EGFR binding, higher = more signal.
In experiment [8] the target is Follistatin-related protein 3 (Homo sapiens) (UniProt O95633). Put plainly: compounds binding follistatin-related protein 3 – biochemical, small-molecule microarray, 635 nm fluorescence, primary screen (AID 1105).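 Note: score merges emission near 667 nm and signal to noise per printed spot across three slides.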 The note with it: FSTL3 binding, higher = more signal.
Sequence of Follistatin-related protein 3 (Homo sapiens) (O95633 whole entry, looked up): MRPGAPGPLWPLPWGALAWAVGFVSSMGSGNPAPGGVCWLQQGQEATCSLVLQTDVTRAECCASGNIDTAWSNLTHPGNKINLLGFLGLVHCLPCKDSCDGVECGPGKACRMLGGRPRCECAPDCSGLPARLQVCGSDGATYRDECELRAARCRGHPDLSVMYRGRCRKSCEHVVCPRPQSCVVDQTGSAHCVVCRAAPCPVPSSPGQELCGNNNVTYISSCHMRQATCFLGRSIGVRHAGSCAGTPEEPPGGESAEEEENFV
The target of experiment [9] is Dickkopf-related protein 1 (Homo sapiens) (UniProt O94907). Put plainly: small molecules binding DKK1 protein – biochemical, small-molecule microarray, 635 nm fluorescence scan, primary screen (AID 1106).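 Note: score merges emission near 667 nm with signal to noise over three replicate slides.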 The note with it: higher = more signal.
Sequence of Dickkopf-related protein 1 (Homo sapiens) (O94907 whole entry, looked up): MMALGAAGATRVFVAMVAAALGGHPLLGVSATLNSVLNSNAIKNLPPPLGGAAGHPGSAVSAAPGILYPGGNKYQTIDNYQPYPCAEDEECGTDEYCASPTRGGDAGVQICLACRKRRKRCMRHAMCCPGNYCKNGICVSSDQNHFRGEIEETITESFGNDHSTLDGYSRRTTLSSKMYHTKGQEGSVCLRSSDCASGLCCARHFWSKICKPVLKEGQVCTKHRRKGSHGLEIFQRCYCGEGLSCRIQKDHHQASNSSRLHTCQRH
Experiment [10] relates to Inhibin beta A chain (activin A). Put plainly: small molecules binding activin A – biochemical, small-molecule microarray, 635 nm fluorescence scan, primary screen (AID 1107).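 Note: mouse activin A protein probed at 4.33 µg/mL on printed slides; score merges bound-protein fluorescence near 667 nm with spot signal-to-noise.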 The note with it: INHBA, higher = more signal.
Experiment [11] relates to Human papillomavirus type 1a protein E7 (residues 44-93). Description: small molecules binding HPV E7 44-93 – biochemical, small-molecule microarray, residues 44-93, 635 nm fluorescence, primary screen (AID 1108).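 Note: E7 fragment applied at 1 µg/mL in TBST for 1 h at 4 C; score combines spot fluorescence with its signal to noise ratio.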 The note with it: fluorescence 635 nm, higher = more signal.
A short description of experiment [12]: hepatitis C replication reporter changes, two-sided – Huh7 cells, luciferase reporter, HCV replication inhibitor project, primary screen (AID 1109).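 Note: huh7 hepatoma cells harbouring a luciferase neomycin HCV replicon reporter; luciferase luminescence as measure of HCV replicon replication; test concentration not given here.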 The note with it: Huh7 HCV replicon luciferase reporter, 48 h; higher = more signal.
Experiment [13] deals with Left-right determination factor 2 (Homo sapiens) (UniProt O00292). Put plainly: small molecules binding LEFTY2 protein – biochemical, small-molecule microarray, 635 nm fluorescence scan, primary screen (AID 1110). The note with it: higher = more signal.
Sequence of Left-right determination factor 2 (Homo sapiens) (O00292 whole entry, looked up): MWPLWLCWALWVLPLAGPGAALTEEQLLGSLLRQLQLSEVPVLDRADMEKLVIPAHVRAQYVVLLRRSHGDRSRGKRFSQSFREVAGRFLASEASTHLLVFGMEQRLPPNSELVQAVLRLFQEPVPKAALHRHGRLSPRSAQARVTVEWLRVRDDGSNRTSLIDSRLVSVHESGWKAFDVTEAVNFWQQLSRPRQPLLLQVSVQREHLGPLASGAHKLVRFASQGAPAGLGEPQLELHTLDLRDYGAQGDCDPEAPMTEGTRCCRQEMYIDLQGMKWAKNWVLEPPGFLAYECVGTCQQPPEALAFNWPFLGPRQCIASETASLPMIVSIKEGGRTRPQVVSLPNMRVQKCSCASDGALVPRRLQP
In experiment [14] the target is Calmodulin-1 (Homo sapiens) (UniProt P0DP23). Description: small molecules binding calmodulin-1 with EGTA – biochemical, small-molecule microarray, Cy5-labelled CALM1, profiling panel (AID 1111).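 Note: labelled calmodulin applied in Tris saline Tween buffer holding calcium plus EGTA and DTT.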 The note with it: Cy5-CALM1 binding fluorescence, higher = more signal.
Experiment [15] shares this target. Description: small molecules binding Ca-loaded calmodulin-1 – biochemical, small-molecule microarray, Cy5-labelled CALM1, plus calcium, artefact control for SMM control-protein annotation, profiling panel (AID 1112).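 Note: score merges spot fluorescence with signal to noise from triplicate slides.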 The note with it: Cy5-CALM1 binding fluorescence, higher = more signal.
Experiment [16] is described as follows: probe aWnt5a binding to arrayed compounds – biochemical, biotinylated probe, 635/667 nm fluorescence, primary screen (AID 1113).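 Note: score merges 667 nm fluorescence intensity with signal-to-noise per printed feature.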 The note with it: small-molecule microarray, higher = more signal.
Experiment [17] is described as follows: probe aShh binding to arrayed compounds – biochemical, biotinylated probe, 635/667 nm fluorescence, primary screen (AID 1114).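 Note: probe is biotin-labelled aShh protein from a stem cell growth factor screen; measures binding of labelled protein to compounds printed on the slide; score merges feature fluorescence at 667 nm with signal-to-noise.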 The note with it: small-molecule microarray, higher = more signal.
The nature of experiment [18]: probe aNog binding to arrayed compounds – biochemical, biotinylated probe, 635/667 nm fluorescence, primary screen (AID 1115).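 Note: probe is biotinylated aNog protein used at 0.15 µg/mL for 1 h at 4 C; z-score combines 667 nm fluorescence of each spot with its signal to noise.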 The note with it: small-molecule microarray, higher = more signal.
The target of experiment [19] is Torsin-1A-interacting protein 1 (Homo sapiens) (UniProt Q5JTV8). Description: compound microarray binding of lysate hLAP1 – cell lysate, small-molecule microarray, COS7 lysate, 635/667 nm fluorescence, primary screen (AID 1116). The note with it: 635 nm fluorescence, higher = more signal.
Sequence of Torsin-1A-interacting protein 1 (Homo sapiens) (Q5JTV8 whole entry, looked up): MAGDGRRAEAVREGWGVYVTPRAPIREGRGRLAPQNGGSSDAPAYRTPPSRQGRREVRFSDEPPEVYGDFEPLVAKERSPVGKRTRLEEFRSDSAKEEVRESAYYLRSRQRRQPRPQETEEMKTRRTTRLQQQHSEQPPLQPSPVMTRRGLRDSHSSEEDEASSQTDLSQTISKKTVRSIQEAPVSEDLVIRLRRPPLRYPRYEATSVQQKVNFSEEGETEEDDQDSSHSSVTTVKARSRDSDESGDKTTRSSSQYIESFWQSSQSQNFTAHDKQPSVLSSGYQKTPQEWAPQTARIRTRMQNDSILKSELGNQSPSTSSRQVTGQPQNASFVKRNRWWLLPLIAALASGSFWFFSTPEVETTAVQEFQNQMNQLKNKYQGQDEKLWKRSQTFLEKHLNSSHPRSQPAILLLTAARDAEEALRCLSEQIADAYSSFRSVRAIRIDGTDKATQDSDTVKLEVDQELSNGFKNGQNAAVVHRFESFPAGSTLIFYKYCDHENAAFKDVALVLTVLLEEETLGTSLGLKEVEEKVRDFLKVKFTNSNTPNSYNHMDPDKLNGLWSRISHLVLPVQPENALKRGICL
For experiment [20], the target named is Alpha-bungarotoxin (Bungarus multicinctus) (UniProt P60615). Description: compounds binding labelled alpha-BTX control protein – biochemical, small-molecule microarray, Alexa647 label, 635/667 nm fluorescence, artefact control for SMM control protein annotation, profiling panel (AID 1117). The note with it: alpha-BTX-A647 binding fluorescence, higher = more signal.
Sequence of Alpha-bungarotoxin (Bungarus multicinctus) (P60615 whole entry, looked up): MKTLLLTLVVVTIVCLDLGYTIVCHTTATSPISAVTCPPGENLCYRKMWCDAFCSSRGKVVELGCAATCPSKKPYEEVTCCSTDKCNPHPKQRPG

Activity calls are given as the source filed them.

Sequence of Epidermal growth factor receptor (Homo sapiens) (P00533 whole entry, looked up): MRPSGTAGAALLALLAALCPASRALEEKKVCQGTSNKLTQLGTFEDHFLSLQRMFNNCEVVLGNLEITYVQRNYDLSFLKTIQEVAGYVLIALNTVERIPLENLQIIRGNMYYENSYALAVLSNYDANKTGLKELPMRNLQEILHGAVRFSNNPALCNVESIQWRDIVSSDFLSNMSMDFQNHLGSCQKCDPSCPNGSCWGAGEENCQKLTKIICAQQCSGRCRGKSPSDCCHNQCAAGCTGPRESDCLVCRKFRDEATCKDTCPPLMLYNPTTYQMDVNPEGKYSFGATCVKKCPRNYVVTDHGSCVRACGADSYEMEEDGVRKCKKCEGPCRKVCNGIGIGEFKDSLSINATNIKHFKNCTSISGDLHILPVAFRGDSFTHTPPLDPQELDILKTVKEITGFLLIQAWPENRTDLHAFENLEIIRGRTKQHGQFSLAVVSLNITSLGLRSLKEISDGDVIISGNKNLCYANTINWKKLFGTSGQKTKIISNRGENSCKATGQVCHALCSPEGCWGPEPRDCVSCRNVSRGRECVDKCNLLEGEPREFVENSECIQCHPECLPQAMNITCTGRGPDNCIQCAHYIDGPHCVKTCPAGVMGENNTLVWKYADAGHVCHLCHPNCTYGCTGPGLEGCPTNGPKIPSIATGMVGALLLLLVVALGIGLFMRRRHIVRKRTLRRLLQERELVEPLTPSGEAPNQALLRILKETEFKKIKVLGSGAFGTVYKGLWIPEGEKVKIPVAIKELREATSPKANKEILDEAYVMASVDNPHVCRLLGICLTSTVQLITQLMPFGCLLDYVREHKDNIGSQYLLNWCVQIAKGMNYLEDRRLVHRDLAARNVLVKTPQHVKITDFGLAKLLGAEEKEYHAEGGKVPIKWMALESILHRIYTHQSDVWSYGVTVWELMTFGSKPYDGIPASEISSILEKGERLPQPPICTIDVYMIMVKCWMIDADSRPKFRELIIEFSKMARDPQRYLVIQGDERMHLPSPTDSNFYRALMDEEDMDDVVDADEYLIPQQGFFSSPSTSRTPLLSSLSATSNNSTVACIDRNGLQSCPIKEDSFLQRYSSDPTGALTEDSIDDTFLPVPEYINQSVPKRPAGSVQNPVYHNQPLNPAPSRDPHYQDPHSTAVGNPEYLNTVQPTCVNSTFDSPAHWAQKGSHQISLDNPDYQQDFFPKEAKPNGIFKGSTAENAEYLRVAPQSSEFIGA

As for `C=C(COC)C(=O)CC[C@H](OC(=O)c1cccnc1)c1ccc(CO)o1`, the composite z-score in [1] was 1.44; in experiment [2], -0.424; in experiment [3], -0.686; in experiment [5] it was 0.905; in experiment [6] it was 0.596; in experiment [7] it was 0.393. The composite z-score in experiment [8] is 1.3; in experiment [9] it was 1.42; in experiment [10] it was 0.488; in [11] it was -0.132; in experiment [13], 0.879; in [14], -0.502. The composite z-score in [15] is -0.875; in [16], -0.167; in experiment [17] it was -0.214; in [18], -0.447; in experiment [19], 0.659; in [20], -0.0505. Besides, the z-score was 0.591 (inactive) in experiment [4] and -1.05 in experiment [12].
Consider `CN1C(=O)C2C=CC(C(O)c3ccc(F)cc3)N(NC(=O)OC(C)(C)C)C2C1=O` (stereo not given), for which the composite z-score in [1] was 0.578; in [2], -0.066; in experiment [3] it was 0.535; in experiment [5], 0.45; in experiment [6], 0.336; in [7] it was -0.196. For the same compound, the composite z-score in experiment [8] is 0.15; in experiment [9], -0.767; in experiment [10], 0.471; in [11], 1.36; in experiment [13], -0.205; in experiment [14] it was 0.989. Besides, the composite z-score is 0.469 in [15]; -0.109 in [16]; 0.265 in [17]; 1.12 in experiment [18]; -0.102 in experiment [19]; 0.613 in [20]. The z-score in experiment [4] was 1.15 (inactive); in experiment [12], -0.428.
Regarding `COCCOC(=O)N1C(=O)[C@@]2(c3cc(C#CC4(O)CCCCCC4)ccc31)[C@H](c1ccc(OCCO)cc1)N1[C@H](c3ccccc3)[C@H](c3ccccc3)OC(=O)[C@H]1[C@@H]2C(=O)Nc1nc2ccccc2s1`, the composite z-score in experiment [1] stood at 1.41; in experiment [2], 0.722; in experiment [3], 0.208; in [5] it was 1.05; in [6], 0.522; in [7], 0.538. The composite z-score in experiment [8] came out at 1.33; in [9], 0.559; in experiment [10], 0.308; in experiment [11], 1.22; in experiment [13] it was 0.985; in experiment [14] it was 1.35. Besides, the composite z-score in experiment [15] was 0.249; in [16], -0.006; in [17], 0.214; in experiment [18], 0.721; in experiment [19] it was 1; in experiment [20], 0.968. For the same compound, the figures for the z-score in experiment [4] and in experiment [12] were 0.268 (inactive) and -2.43, respectively.
On to `COC(=O)[C@@]1(Cc2ccccc2)[C@H]2c3cc(C(=O)N4CCCC4)n(CCSCCO)c3C[C@H]2CN1C(=O)c1ccccc1`, for which the composite z-score in experiment [1] is 0.809; in experiment [2], 1.25; in [3], 1.2; in [5] it was 0.283; in [6] it was 0.954; in [7] it was -0.0631. The composite z-score in [8] was 0.414; in experiment [9], -0.78; in experiment [10], 0.964; in experiment [11], 1.45; in experiment [13] it was -0.491; in experiment [14], 2.26. Besides, the composite z-score is 1.29 in experiment [15]; 0.145 in [16]; 0.417 in [17]; 2.24 in [18]; 2.04 in experiment [19]; 0.606 in experiment [20]. The z-score is -0.393 (inactive) in experiment [4] and -1.12 in experiment [12].
Take `C=CCC(OC(C)=O)[C@@H]1[C@@H](N(Cc2cc3ccccc3o2)C(=O)c2ccc(-c3ccccc3)cc2)c2cc(OCCCO)ccc2N1C(=O)Cc1ccc(OC)cc1` (stereo not given in full): the composite z-score is 0.104 in experiment [1]; -0.102 in experiment [2]; 0.0935 in [3]; 0.247 in [5]; -0.744 in [6]; 0.0306 in experiment [7]. Besides, the composite z-score was 0.307 in [8]; 0.063 in experiment [9]; 0.774 in experiment [10]; -0.401 in experiment [11]; 0.0189 in experiment [13]; -0.184 in [14]. Further, the composite z-score was 0.464 in experiment [15]; -0.0758 in experiment [16]; -0.335 in experiment [17]; -0.216 in experiment [18]; -0.195 in experiment [19]; -0.17 in experiment [20]. In addition, the z-score was -0.762 (inactive) in [4] and -1.46 in experiment [12].
